CHT inh = inhibits the human high affinity choline transporter; Q9GZV3; CHT-expressing cells, membrane potential dye, choline response; active compounds read low; B-score at 10 µM; hit rate 0.86% among 310,000;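 active means B-score over 3 SD under the library average, and starting fluorescence ratio not unusually high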;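 further: choline stimulus applied at its EC90 after an EC20 pre-addition; B-score computed on integrated fluorescence ratio after choline addition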
TMEM16A act = activates or potentiates the mouse TMEM16A chloride channel. hit rate 0.3% among 340,000. HEK293 TMEM16A/YFP-H148Q/I152L, iodide quench fluorescence; active compounds read low. Q8BHY3. B-score at 10 µM;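 active means fluorescence-ratio B-score plate-corrected deviation score at least 3 library SD below zero, with starting fluorescence score within 5 deviations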;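 further: channel opened by trigger with iodide after compound preincubation; score built on the fluorescence ratio of max minus min over baseline; more negative score means more quench and so TMEM16A activation or potentiation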
TMEM16A inh = inhibitors of mouse TMEM16A calcium-activated chloride channel; HEK293 TMEM16A/YFP iodide influx fluorescence, ionomycin; Q8BHY3; normalized B-score (activity score, 25-100; higher = stronger inhibition) at 10 µM; hit rate 1.2% among 310,000;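 active means ratio plate-corrected score three or more library SD toward inhibition, starting fluorescence score within five deviations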;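 further: score derived from kinetic fluorescence span divided by baseline fluorescence per well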
CHT PAM = human CHT allosteric activation | Q9GZV3 | CHT-expressing cells, membrane potential dye, choline EC20; active compounds read high; LV-AA mutant CHT in HEK293 cells | B-score at 10 µM | hit rate 0.49% among 310,000;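 active means initial fluorescence not abnormally high and integrated response B-score, plate-corrected, over 3 SD above library mean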
TMEM16A reconf = TMEM16A (mouse) chloride channel inhibition, re-confirmation. shares compounds with TMEM16A inh. HEK293 TMEM16A/YFP-H148Q, iodide quench fluorescence; ionomycin added to raise cell calcium. inhibition, % at 10 µM. hit rate 39% among 2,300;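 active means mean duplicate percent inhibition, scaled so buffer wells are 0 and the reference blocker 100, over three buffer SD above buffer mean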
HEK293 Ca mobil = alters calcium mobilization in TMEM16A HEK293 cells, counter-screen. shares compounds with TMEM16A inh. calcium response (% of ionomycin), % at 10 µM. hit rate 2% among 2,300. TMEM16A/YFP HEK293, Fluo4 calcium mobilization;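 active means duplicate-averaged calcium signal over 20% of the ionomycin maximum, relative to buffer baseline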;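 further: each well's signal is peak minus trough fluorescence divided by its pre-addition baseline; 0% = buffer wells and 100% = ionomycin wells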
YFP-HEK293 quench = parental YFP-HEK293 iodide quench counter-screen activity; ionomycin; AID 652233; 2,300 tested, under 10 active; YFP ratio F(max-min)/F0 at 10 µM; shares compounds with TMEM16A inh;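 active means yellow fluorescent protein signal ratio exceeding the buffer control mean by over 5 SD of those controls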;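 further: ratio is mean of duplicate wells from kinetic YFP trace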
ClC-1 rat inh = selectivity of TMEM16A inhibitors: inhibition of rat ClC-1 chloride channel; 2,300 tested, under 10 active; shares compounds with TMEM16A inh; ratio percent, % at 10 µM; CHO ClC-1-YFP, iodide influx fluorescence quench; iodide control reads 0, buffer control 100;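 active means duplicate-mean ratio percent above the mean of iodide-only control wells, which defines zero, plus 5 of their SD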;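 further: higher percent means stronger block of ClC-1 iodide influx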
* marks the source's active call; other numbers are inactive results; i = inactive; . = not tested or not shown. Rows were chosen to be rich in hits. Some 2.4% of all compounds tested hit in one or more screens of this group.

SMILES	CHT inh	TMEM16A act	TMEM16A inh	CHT PAM	TMEM16A reconf	HEK293 Ca mobil	YFP-HEK293 quench	ClC-1 rat inh
CC1(C)NC(=O)N(CN2C(=O)NC(C)(C)C2=O)C1=O	i	i	i	i	i	i	-1.1	2
O=C(COC(=O)C1CC1)Nc1c(Cl)cccc1C(F)(F)F	i	i	i	i	.	.	.	.
COc1ccc(CCNC(=O)CNC(=O)c2ccccc2Br)cc1OC	i	i	i	i	.	.	.	.
CC(C)c1ccccc1OCC(=O)NCC(c1cccs1)N1CCOCC1 (stereo unspecified)	i	i	100*	i	34%*	i	-1.3	-3
COc1ccc(NS(=O)(=O)c2ccc3oc(SC(C)C(N)=O)nc3c2)cc1 (stereo unspecified)	i	i	25*	i	i	i	-0.91	-14
O=C(/C=C/c1cccs1)Nc1ccncc1	i	i	i	i	.	.	.	.
CN(Cc1ccccc1)S(=O)(=O)c1ccc(Cl)c(C(=O)NCc2cccnc2)c1	i	i	i	i	.	.	.	.
Cn1nc(C(F)(F)F)c(C#N)c1N1CCN(c2ccc(F)cc2)CC1	i	i	25*	i	i	i	-1.3	-12
Cc1cccc(S(=O)(=O)Nc2cc(Cl)ccc2N2CCOCC2)c1	.	i	.	.	.	.	.	.
COc1cccc(CN2C(=O)C(C)N(C(=O)c3ccccc3)c3ccccc32)c1 (stereo unspecified)	i	i	25*	i	17%*	i	-0.86	-14
CCOCCCNC(=S)N1CCN(c2nc(-c3ccc(F)cc3)cs2)CC1	i	i	100*	i	31%*	i	-0.99	-24
O=C(NC(NC(=S)Nc1ccc(Cl)c(Cl)c1)C(Cl)(Cl)Cl)c1ccco1 (stereo unspecified)	i	i	100*	i	36%*	i	-0.88	-21
O=C(CN1CCN(S(=O)(=O)c2ccc(Cl)c(Cl)c2)CC1)N1CCCC1	.	i	.	.	.	.	.	.
CCCN(CC1CC1)C(=S)Nc1ccc(Oc2ccccc2)cc1	i	i	i	i	.	.	.	.
COc1ccc(Cl)cc1NS(=O)(=O)c1cccc(C(=O)NC2CCN(Cc3ccccc3)CC2)c1	.	i	.	.	.	.	.	.
CC1CN(C(=O)c2cc(S(=O)(=O)N3CCCCC3)ccc2Cl)CC(C)O1 (stereo unspecified)	.	i	.	.	.	.	.	.
O=C(O)COc1ccccc1/C=C1\SC(=S)N(NC(=O)c2ccccc2O)C1=O	i	i	i	i	i	i	-0.85	19
CCCS(=O)(=O)N1CCC(C(=O)NCCCOC)CC1	i	i	100*	i	i	i	-0.92	-2
CCOC(=O)c1ccc(NC(=O)Cn2cnc(S(=O)(=O)N3CCCC3)c2)cc1	i	i	i	i	.	.	.	.
CCOc1ccc(NS(=O)(=O)c2ccc(NC(=S)NC(=O)CC(C)C)cc2)cc1	i	i	100*	i	38%*	i	-0.94	-12
N#CC1=C(N)NC(SCC(=O)c2ccc(Cl)cc2)=C(C#N)C12CCCC2	i	i	100*	i	i	i	-1.1	-6
CC(C)NC(=O)CSc1ccccc1C(=O)N1CCN(S(=O)(=O)Cc2ccccc2)CC1	.	i	.	.	.	.	.	.
C(=C\c1ccccc1)/CN1CCN(c2ncnc3c2oc2ccccc23)CC1	i	i	100*	i	34%*	i	-1	-22
CN(C)/C(=N\S(=O)(=O)c1ccccc1)c1ccc(F)cc1	i	i	i	i	.	.	.	.
O=C(CCc1ccc(S(=O)(=O)NCCc2ccccc2)cc1)N1CCN(Cc2ccc3c(c2)OCO3)CC1	i	i	25*	i	i	i	-0.82	-3

Screening data (PubChem)
